Measured values as given in PubChem BioAssay AID1159580 (chemical genetic matrix, 2015).
The campaign covered roughly 5,500 compounds. About 2,000 (36%) were called active. Another 18% or so got no clear call; they are omitted. No stated cut-off is given here; in the data, active means normalized growth mostly below about 0.91 (no sharp cut-off); inconclusive means no clear call, values can overlap the other calls; inactive means mostly above about 0.92. This is one part of the list.

Test: chemical genetic growth profiling, strain panel (AID 1159580);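 further: tested at 20 µM; growth read once vehicle control cultures reached saturation at 30 °C; 1 = growth at the plate median or of vehicle wells; lower values mean less growth of the strain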
Settings: S. cerevisiae deletion strains, growth OD
[1] = locus YHR030C, strain SLT2, hits give low values
[2] = locus YHR079C, strain IRE1, hits give low values
[3] = locus YJL095W, strain BCK1, hits give low values
[4] = locus YJR066W, strain TOR1, hits give low values
[5] = locus YLR113W, strain HOG1, hits give low values
[6] = locus YNL183C, strain NPR1, hits give low values
[7] = locus YOR231W, strain MKK1, hits give low values
[8] = locus YPL256C, strain CLN2, hits give low values

Measured: normalized growth

O=C(N/N=C\c1ccc([N+](=O)[O-])o1)c1ccc(O)cc1
inactive: [1] 0.924 | [2] 0.936 | [3] 0.907 | [4] 0.883 | [5] 0.872 | [6] 0.869 | [7] 0.91 | [8] 0.956

O=C(NNc1c(Cl)cccc1Cl)c1ccc([N+](=O)[O-])o1
inactive: locus YAR019C, strain CDC15, hits give low values 0.956 | locus YBL105C, strain PKC1, hits give low values 0.967 | locus YBR135W, strain CKS1, hits give low values 0.957 | locus YBR136W, strain MEC1, hits give low values 0.964 | locus YBR160W, strain CDC28, hits give low values 0.945 | locus YDL017W, strain CDC7, hits give low values 0.972 | locus YDL028C, strain MPS1, hits give low values 0.941 | locus YDL101C, strain DUN1, hits give low values 0.964 | locus YDL108W, strain KIN28, hits give low values 0.949 | locus YDL132W, strain cdc53, hits give low values 0.936 | locus YDL214C, strain PRR2, hits give low values 0.895 | locus YDR052C, strain DBF4, hits give low values 0.981 | locus YDR054C, strain cdc34, hits give low values 0.959 | locus YDR226W, strain ADK1, hits give low values 0.96 | locus YDR477W, strain SNF1, hits give low values 0.873 | locus YER123W, strain YCK3, hits give low values 0.87 | locus YER133W, strain GLC7, hits give low values 0.916 | locus YFL009W, strain cdc4, hits give low values 0.918 | locus YFL029C, strain CAK1, hits give low values 0.948 | locus YFR003C, strain YPI1, hits give low values 0.965 | locus YFR019W, strain FAB1, hits give low values 0.89 | locus YFR028C, strain CDC14, hits give low values 0.925 | locus YGR040W, strain KSS1, hits give low values 0.883 | locus YGR052W, strain FMP48, hits give low values 0.938 | locus YGR092W, strain DBF2, hits give low values 0.874 | [2] 0.885 | locus YHR082C, strain KSP1, hits give low values 0.916 | locus YHR205W, strain SCH9, hits give low values 0.897 | locus YIL147C, strain SLN1, hits give low values 0.96 | [3] 0.833 | locus YJL128C, strain PBS2, hits give low values 0.899 | locus YJL157C, strain FAR1, hits give low values 0.907 | locus YJR016C, strain ILV3, hits give low values 0.956 | locus YJR066W, strain TOR1 (second series), hits give low values 0.851 | [4] 0.848 | locus YKL048C, strain ELM1, hits give low values 0.909 | locus YKL067W, strain YNK1, hits give low values 0.886 | locus YKL101W, strain HSL1, hits give low values 0.884 | locus YKL193C, strain SDS22, hits give low values 0.956 | locus YKL203C, strain TOR2, hits give low values 0.974 | locus YLR133W, strain CKI1, hits give low values 0.906 | locus YLR403W, strain SFP1, hits give low values 0.897 | locus YML070W, strain DAK1, hits give low values 0.884 | locus YMR001C, strain CDC5, hits give low values 0.957 | locus YMR205C, strain PFK2 (second series), hits give low values 0.937 | locus YMR277W, strain FCP1, hits give low values 0.932 | locus YNL006W, strain LST8, hits give low values 0.973 | locus YNL020C, strain ARK1, hits give low values 0.919 | locus YNL161W, strain CBK1, hits give low values 0.966 | [6] 0.935 | locus YNL207W, strain RIO2, hits give low values 0.953 | locus YNL222W, strain SSU72, hits give low values 0.94 | locus YNL307C, strain MCK1 (second series), hits give low values 0.887 | locus YOL078W, strain AVO1, hits give low values 0.945 | locus YOL136C, strain PFK27, hits give low values 0.886 | locus YOR061W, strain CKA2, hits give low values 0.914 | locus YOR119C, strain RIO1, hits give low values 0.917 | [7] 0.837 | locus YOR329C, strain SCD5, hits give low values 0.967 | locus YPL031C, strain PHO85, hits give low values 0.88 | locus YPL153C, strain RAD53, hits give low values 0.875 | locus YPL204W, strain HRR25, hits give low values 0.866 | locus YPL209C, strain IPL1, hits give low values 0.964 | locus YPR025C, strain CCL1, hits give low values 0.962 | locus YPR106W, strain ISR1, hits give low values 0.96 | locus YPR111W, strain DBF20, hits give low values 0.94 | strain NNK1, hits give low values 0.965 | strain TSCII, hits give low values 0.947
active: [1] 0.698 | [5] 0.777 | [8] 0.811
